Source: PubChem BioAssay (The Scripps Research Institute Molecular Screening Center)
ssDAF-12 act – activates DAF-12 receptor from parasite S. stercoralis. HEK293 ssDAF-12/GRIP1 lit1-tk-luc reporter, luminescence; % of 3 µM dafachronic acid response. activation, % at 6.8 µM. 370,000 tested, 1% active;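 active = activation above the mean over all tested compounds plus 3 SD, cut at about 0.9% in these data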;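 also: 0% = DMSO-only wells and 100% = 3 µM delta7-dafachronic acid wells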
DAX1 inh-1 – NR0B1 (DAX1) inhibition | P51843 | inhibition, % at 6.75 µM | 340,000 tested, 0.99% active | HEK293 Gal4-DAX1 luciferase reporter, luminescence | AID 504766;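 active = inhibition above the mean over all tested compounds plus 3 SD, cut at about 4.2% in these data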;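 also: 0% = DAX1-transfected cells with DMSO and 100% = empty-vector control cells with DMSO; inhibition shows as a rise in luminescence from relieved DAX1 repression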
Target sequence (P51843 207-470 limits assumed): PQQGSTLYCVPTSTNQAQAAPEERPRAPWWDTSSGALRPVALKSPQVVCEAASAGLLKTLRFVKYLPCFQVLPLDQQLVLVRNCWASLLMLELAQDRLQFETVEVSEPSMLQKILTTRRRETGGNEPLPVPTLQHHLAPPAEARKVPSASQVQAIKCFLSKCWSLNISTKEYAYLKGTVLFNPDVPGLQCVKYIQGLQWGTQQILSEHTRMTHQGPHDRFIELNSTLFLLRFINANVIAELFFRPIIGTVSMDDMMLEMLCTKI
hgDAF12 agonist – hgDAF-12 agonism, primary luciferase screen. HEK293 GAL4-hgDAF12 UAS-luciferase reporter, agonist luminescence; normalized to butyrate control. activation, % at 6.8 µM. AID 687014. 370,000 tested, 1.8% active;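 active = activation above a cutoff set at the mean of all screened compounds plus 3 SD, cut at about 10% in these data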;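 also: 0% = DMSO wells and 100% = sodium butyrate wells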
hcDAF12 agonist – H. contortus DAF-12 activation, primary screen | HEK293 hcDAF-12 lit1-tk-luc reporter, luminescence; 0% DMSO, 100% Δ7-dafachronic acid | activation, % at 6.8 µM | 370,000 tested, 1.4% active;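 active = activation above the mean of all tested compounds plus 3 SD, cut at about 5.5% in these data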;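 also: 100% = response to 3 µM Δ7-dafachronic acid high control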
DAX1 inh-2 – DAX1 (NR0B1) inhibition, primary screen; inhibition, % at 6.8 µM; 370,000 tested, 1.1% active; HEK293T StAR-luciferase reporter, SF-1/DAX-1 repression relief;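 active = inhibition above the mean over all tested compounds plus 3 SD, cut at about 3.6% in these data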;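 also: 0% = DAX-1 cells with DMSO and 100% = cells lacking DAX-1 with DMSO; higher inhibition means more luminescence from relief of DAX-1 repression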
Active calls of the source: *; / = no result shown. Compounds with a hit are over-represented: about 4.1% of the library has one in this group of screens.

SMILES | ssDAF-12 act | DAX1 inh-1 | hgDAF12 agonist | hcDAF12 agonist | DAX1 inh-2
O=C(Cc1ccc2c(c1)CCCC2)Nc1ccc2ccccc2c1 | 1 | 0 | 4 | 5.7* | 2
CCOC(=O)c1[nH]c2c(c1C)C(=O)CC(c1ccco1)C2 (stereo not given) | 0 | -2 | -5 | -2 | 7.0*
CCCN=C(C)C1=C(O)c2ccccc2C1=O | -2 | 5.3* | 10 | 1 | 1
COc1ccc2[nH]c(=O)c(CNc3ccccc3OC)cc2c1 | -1 | 4.5* | -1 | 3 | 0
O=C1/C(=C/c2cccnc2)CCc2c1[nH]c1ccccc21 | -1 | 0 | 13* | 1 | 3
COc1cccc(C(=O)OCC(=O)c2c[nH]c3ccccc23)c1OC | 0 | 3 | 4 | 4 | 1
COc1ccc2c(c1)c(=O)oc1cc(OCC(=O)NC3CCCCC3)ccc12 | 0 | 5.9* | 0 | 2 | 0
Cc1ccccc1NC(=O)NC1(C(=O)N2CCOCC2)CCCCC1 | -1 | 0 | -2 | 0 | 0
O=C(c1ccco1)N(Cc1ccc(Cl)cc1)Cc1ccco1 | 0 | 0 | 3 | 5.7* | -2
CN(C)/C=C(\C#N)C(=O)Nc1ccc(F)c(Cl)c1 | 1.3* | 4 | 3 | 1 | 1
C=CC[C@@H](CC(=O)N(CCO)Cc1ccccc1)C(=O)N[C@@H](C)COC(=O)[C@@H](CC=C)Cc1ccc(F)cc1 | -2 | 0 | -4 | -3 | -1
Cc1ccccc1C1CCC2(CCC(=O)N2CC[C@@H](O)c2ccccc2)CC1 (stereo not given in full) | -2 | / | -1 | -1 | /
O=c1oc(-c2ccc(O)c(O)c2)cc2cccc(O)c12 | 2.6* | 4 | 6 | 6.9* | 2
O=C(COc1cccnc1[N+](=O)[O-])N1CCc2ccccc21 | 0 | 0 | 1 | 1 | 0
CCC1COC(c2cccn2Cc2ccccc2Cl)=N1 (stereo not given) | -1 | 5.9* | 4 | 1 | 0
COc1ccc(NC(=S)NC(=O)/C=C/c2ccco2)cc1 | -1 | 4.8* | 10 | 1 | 0
FC(F)(F)c1cnc(COc2cc(Cl)cc(Cl)c2)c(Cl)c1 | -1 | 5.8* | 3 | 0 | 0
O=C(NCc1ccccc1)[C@H]1CCCN1 | -1 | / | 0 | -1 | 1
C/C(=N\Nc1nccnc1Cl)c1ccc(O)c(C)c1 | 0 | -1 | 12* | 4 | 2
CN[C@H]1C[C@H]2c3cc(-c4ccccc4C)ccc3CCN2C[C@H]1[C@H](C)O | -2 | / | 3 | 1 | -1
O=C(NC1CCc2ccccc21)c1cc(-c2ccc(Cl)cc2)nc2ccccc12 (stereo not given) | -1 | / | 2 | 1 | 0
CCCCN(C)C(=O)c1ccc2c(c1)N(CC)C(=O)c1ccccc1S2=O (stereo not given) | -1 | 4.7* | -1 | -1 | 0
COc1cc(C(=O)NC2CCCCN(C(C)C)C2=O)cc(OC)c1OC (stereo not given) | -1 | / | 5 | -2 | 0
CCc1ccc(N2CC34C=CC(O3)C(C(=O)OC)C4C2=O)cc1 (stereo not given) | -1 | 4.4* | -1 | -1 | 1
Cc1ccc(C=C2C(=O)c3ccccc3C2=O)o1 | -1 | 1 | 5 | 6.3* | 0
SMILES | ssDAF-12 act | DAX1 inh-1 | hgDAF12 agonist | hcDAF12 agonist | DAX1 inh-2
O=C(NCC1CCN(C(=O)C(=O)c2cccs2)CC1)c1ccc2c(c1)CCO2 | -1 | / | 1 | -1 | 0
O=C(OCC(=O)c1c[nH]c2ccccc12)c1cncc(Br)c1 | 0 | 0 | 4 | 3 | 3
C/C(=N\NC(=O)c1cc(-c2ccccc2)nc2ccccc12)c1ccc(Cl)cc1 | -1 | / | 2 | -1 | 0
CN(c1ccc(C(=O)Nc2ccc3c(c2)OCCO3)cc1)S(C)(=O)=O | -1 | 1 | 6 | 4 | 2
CCCCN(C(C)=O)c1ccc2c(c1)C1CC2CCN1C(=O)OCc1ccccc1 (stereo not given) | -2 | -5 | -5 | -5 | -5
CCC[C@H]1OC(=O)[C@@H]2CCCN2C(=O)[C@H]([C@H](C)Cc2ccccc2)NC(=O)[C@@H]2CCCN2C(=O)[C@@H]2CCCN2C(=O)[C@H](C(C)C)OC(=O)[C@@H]2CCCN2C(=O)[C@H](C(C)C)NC(=O)C1(C)C | -2 | / | -4 | -2 | /
Clc1ccccc1CSc1ncn(-c2ccccc2)n1 | 0 | 4 | 11* | 5 | 2
